Measurements as given in PubChem BioAssay (NCATS).
Inconclusive results are not listed. Entries that show only a call come without a potency. Activity calls are given as the source filed them. The call rests on the fitted dose curve; in most records, active means well fitted curve in the direction sought with a large enough effect; inconclusive means small, poorly fitted or top-dose-only effect, or another doubt; inactive means no such curve, though single readings can be large; an effect the other way counts as inactive or inconclusive.

Columns and labels:
[1] = qHTS of pediatric cancer cell lines to identify multiple opportunities for drug repurposing: Primary screen for U-2 OS cells (AID 1347096); further: nearly all actives have a fitted effect of over 50% in size
Method in brief: (§1)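 Cells (500-1,000/well) rested 5 h, then received compounds for 48 h; metabolically active cells were measured by CellTiter-Glo luminescence. Final concentrations spanned up to 46 µM (MIPE, 11-point) or 0.59 nM-46 µM (NPC, 8-point) in primary screens, 11-point in follow-ups.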

[2] = qHTS of pediatric cancer cell lines to identify multiple opportunities for drug repurposing: Primary screen for Saos-2 cells (AID 1347097); further: nearly all actives have a fitted effect of over 40% in size; further: potency means the concentration at half of the fitted maximal effect
Method in brief: (§2)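 Primary screen of approved and investigational compounds on cells in growth media at 37 degrees C, 5% CO2. MIPE set at 11-point and NPC set at 8-point dilutions; viability scored by ATP-based luminescence at 48 hours.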

[3] = qHTS of pediatric cancer cell lines to identify multiple opportunities for drug repurposing: Primary screen for SK-N-SH cells (AID 1347098); further: nearly all actives have a fitted effect of over 65% in size; further: potency means the concentration at half of the fitted maximal effect
Method in brief: as §1

[4] = qHTS of pediatric cancer cell lines to identify multiple opportunities for drug repurposing: Primary screen for LAN-5 cells (AID 1347100); further: potency means the concentration at half of the fitted maximal effect
Method in brief: as §1

[5] = qHTS of pediatric cancer cell lines to identify multiple opportunities for drug repurposing: Primary screen for Rh18 cells (AID 1347102); further: nearly all actives have a fitted effect of over 65% in size; further: potency means the concentration at half of the fitted maximal effect
Method in brief: as §1

[6] = qHTS of pediatric cancer cell lines to identify multiple opportunities for drug repurposing: Primary screen for OHS-50 cells (AID 1347103); further: nearly all actives have a fitted effect of over 40% in size; further: potency means the concentration at half of the fitted maximal effect
Method in brief: as §1

[7] = qHTS of pediatric cancer cell lines to identify multiple opportunities for drug repurposing: Primary screen for RD cells (AID 1347104); further: nearly all actives have a fitted effect of over 55% in size; further: potency means the concentration at half of the fitted maximal effect
Method in brief: as §2

[8] = qHTS of pediatric cancer cell lines to identify multiple opportunities for drug repurposing: Primary screen for MG 63 (6-TG R) cells (AID 1347105); further: nearly all actives have a fitted effect of over 50% in size; further: potency means the concentration at half of the fitted maximal effect
Method in brief: as §2

[9] = qHTS of pediatric cancer cell lines to identify multiple opportunities for drug repurposing: Primary screen for BT-12 cells (AID 1347101); further: nearly all actives have a fitted effect of over 25% in size; further: potency means the concentration at half of the fitted maximal effect
Method in brief: as §1

[10] = qHTS of pediatric cancer cell lines to identify multiple opportunities for drug repurposing: Primary screen for NB1643 cells (AID 1347099); further: nearly all actives have a fitted effect of over 50% in size; further: potency means the concentration at half of the fitted maximal effect
Method in brief: as §2

Cc1cc([C@@H](C)Nc2ccccc2C(=O)O)c2nc(N3CCOCC3)cc(=O)n2c1
Potency [1]: inactive
Potency [2]: 9.59 µM (active)
Potency [3]: 9.87 µM (active)
Potency [4]: 34 µM (active)
Potency [5]: 12.1 µM (active)
Potency [6]: 2.22 µM (active)
Potency [7]: 12.1 µM (active)
Potency [8]: 1.71 µM (active)

COc1cc2c(cc1OC)CN(CCc1ccc(NC(=O)c3cccc4c(=O)c5cccc(OC)c5[nH]c34)cc1)CC2
Potency [1]: inactive
Potency [2]: inactive
Potency [3]: 12.1 µM (active)
Potency [4]: inactive
Potency [9]: inactive
Potency [6]: inactive
Potency [8]: inactive

COc1ccc2nc(S(=O)Cc3ncc(C)c(OC)c3C)[nH]c2c1 (configuration not stated)
Potency [1]: inactive
Potency [2]: inactive
Potency [3]: inactive
Potency [4]: inactive
Potency [5]: inactive
Potency [7]: inactive
Potency [8]: inactive

Cc1[nH]c(=O)c(C#N)cc1-c1ccncc1
Potency [1]: inactive
Potency [2]: inactive
Potency [3]: inactive
Potency [4]: inactive
Potency [9]: inactive
Potency [6]: inactive
Potency [7]: inactive
Potency [8]: inactive

CC(C)C[C@H](NC(=O)[C@@H](O)[C@H](N)Cc1ccccc1)C(=O)O
Potency [1]: inactive
Potency [2]: 18.7 µM (active)
Potency [3]: 24.1 µM (active)
Potency [9]: 30.6 µM (active)
Potency [6]: 19.3 µM (active)
Potency [7]: 37.2 µM (active)

Cc1c(C)c2c(c(C)c1O)CCC(C)(COc1ccc(CC3SC(=O)NC3=O)cc1)O2 (configuration not stated)
Potency [1]: inactive
Potency [2]: inactive
Potency [3]: inactive
Potency [4]: inactive
Potency [6]: inactive
Potency [7]: inactive
Potency [8]: inactive

Cc1cnc(Nc2ccc(OCCN3CCCC3)cc2)nc1Nc1cccc(S(=O)(=O)NC(C)(C)C)c1
Potency [1]: inactive
Potency [2]: inactive
Potency [10]: 23.5 µM (active)
Potency [4]: inactive
Potency [5]: inactive
Potency [7]: inactive

CCOc1cc(C=C2C(=O)N(c3ccccc3)N=C2C)cc(Cl)c1OCC(=O)OC
Potency [1]: inactive
Potency [2]: inactive
Potency [4]: 18.7 µM (active)
Potency [9]: inactive
Potency [7]: inactive

CNCc1ccc(-c2[nH]c3cc(F)cc4c3c2CCNC4=O)cc1
Potency [1]: inactive
Potency [2]: inactive
Potency [9]: inactive
Potency [6]: inactive
Potency [8]: inactive

COc1nc(-c2ccc3c(c2)OCO3)n(-c2ccc(NC(=O)CSc3ccccc3)cc2)n1
Potency [1]: inactive
Potency [3]: inactive
Potency [10]: inactive
Potency [4]: inactive
Potency [9]: inactive
Potency [5]: inactive
Potency [7]: inactive
Potency [8]: inactive

CCn1c(-c2nonc2N)nc2cnc(Oc3cccc(NC(=O)c4ccc(OCCN5CCOCC5)cc4)c3)cc21
Potency [1]: inactive
Potency [2]: 0.662 µM (active)
Potency [4]: 2.96 µM (active)
Potency [9]: 6.11 µM (active)
Potency [5]: inactive
Potency [6]: 15.3 µM (active)
Potency [8]: inactive

COc1ccc(CC2=NN3C([C@@H](CCc4ccccc4)[C@@H](C)O)=NC(C)C3C(=O)N2)cc1OC (some centres not stated)
Potency [1]: inactive
Potency [2]: inactive
Potency [4]: inactive
Potency [9]: inactive
Potency [5]: inactive
Potency [6]: inactive
Potency [7]: inactive
Potency [8]: inactive

COc1ccc(COc2cc3oc(=O)c4cc(C(C)O)ccc4c3cc2OC)cc1 (configuration not stated)
Potency [1]: inactive
Potency [2]: 14.8 µM (active)
Potency [10]: inactive
Potency [4]: inactive
Potency [8]: 18.7 µM (active)
